For test [1], the target named is Bifunctional 3'-5' exonuclease/ATP-dependent helicase WRN (Homo sapiens) (UniProt Q14191). The test can be described thus: qHTS for Inhibitors of WRN Helicase: Confirmatory Assay for Cherry-picked Compounds. (AID 720497). Further: nearly all actives have a fitted effect of over 65% in size. Further: potency means the concentration at half of the fitted maximal effect. The essentials: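 WRN (20 nM) was preincubated 15 min at RT with compound, then started with 100 nM forked duplex oligonucleotide and 2 mM ATP. Unwinding was read kinetically by red fluorescence (ex 525/em 598 nm), normalized to enzyme-free and uninhibited controls.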
A general note: Quantitative high-throughput screening tests each substance at several concentrations.

Test [2] is described as follows: qHTS for Inhibitors of WRN Helicase: Thiazole Orange DNA Binding Counterscreen (AID 720499).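 Further: drop in dye fluorescence marks compound binding to DNA; nearly all actives have a fitted effect of over 60% in size.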 Further: potency means the concentration at half of the fitted maximal effect. The essentials: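 Thiazole orange displacement counterscreen: compounds added to 50 nM unlabeled DNA with 100 nM ThO. Fluorescence (ex 480, em 530 nm) read after 15 min at room temperature; activity flags nonspecific DNA binding.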
The target of test [3] is RecQ-like DNA helicase BLM (Homo sapiens) (UniProt P54132). The test can be described thus: qHTS for Inhibitors of WRN Helicase: BLM Helicase Counterscreen for WRN Inhibitors (AID 720503). Further: nearly all actives have a fitted effect of over 60% in size. Further: potency means the concentration at half of the fitted maximal effect. A digest of the protocol: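 BLM (1 nM) was preincubated with compounds for 15 min at room temperature in Tris-HCl pH 8.0, 50 mM NaCl, 2 mM MgCl2 buffer. Unwinding started with 100 nM DNA and 2 mM ATP (final); red fluorescence was read twice, 15 min apart.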

The target of test [4] is DNA polymerase eta (Homo sapiens) (UniProt Q9Y253). The test can be described thus: qHTS for Inhibitors of Polymerase Eta: Confirmatory Assay for Cherry-picked Compounds (AID 720502). Further: potency means the concentration at half of the fitted maximal effect. Conditions: Pol eta primer extension, TAMRA/BHQ fluorescence, 10 min. A digest of the protocol:
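Quenched-fluorescence replication assay: 10 nM Pol eta, 50 nM substrate final, 15 min compound preincubation at room temperature, 10 min kinetic reaction read at 525/598 nm.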

Test [5] is described as follows: qHTS for small molecule inhibitors of Yes1 kinase: Counter Assay (AID 686950).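 Further: no kinase present so only ADP-Glo detection of a fixed ADP amount is tested; luminescence from ADP-Glo reporting ADP in a fixed ATP and ADP mixture; 0% = DMSO wells with ATP plus ADP and -100% = ATP-only wells without ADP.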 A digest of the protocol: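 Luminescence read-out from ADP-Glo quantifies a fixed ADP amount (0.02 mM ADP with 0.08 mM ATP) after 60 min at room temperature; signal is normalized between DMSO wells with ATP/ADP and with 0.1 mM ATP alone.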
The target in test [6] is DNA polymerase iota (Homo sapiens) (UniProt Q9UNA4). The test can be described thus: qHTS for Inhibitors of Polymerase Iota: Confirmatory Assay for Cherry-picked Compounds (AID 720496). Further: potency means the concentration at half of the fitted maximal effect. Conditions: Pol iota primer extension, TAMRA/BHQ fluorescence. The essentials: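 Recombinant human Pol iota (10 nM) was preincubated with compound for 15 min at room temperature, then 50 nM final primer/template substrate was added; the substrate carried a TAMRA-labeled reporter strand and a BHQ-2-quenched template. Fluorescence was read at 0 and 10 min.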

Test [7] concerns the target DNA polymerase kappa (Homo sapiens) (UniProt Q9UBT6). The test can be described thus: qHTS for Inhibitors of Polymerase Kappa: Confirmatory Assay for Cherry-picked Compounds (AID 720501). Further: potency means the concentration at half of the fitted maximal effect. Conditions: purified Pol-kappa, fluorescent strand-displacement substrate. A digest of the protocol:
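Strand-displacement fluorescence read-out: TAMRA reporter released from a BHQ-2-quenched template, measured at 525/598 nm over a 10 min kinetic window. Substrate was 50 nM final; enzyme was 10 nM Pol-kappa, preincubated 15 min at room temperature with compound.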

Test [8] concerns the target Flap endonuclease 1 (Homo sapiens) (UniProt P39748). The test can be described thus: qHTS Assay for the Inhibitors of FEN1: Confirmatory Assay for Cherry-picked Compounds (AID 720498). Further: potency means the concentration at half of the fitted maximal effect; nearly all actives have a fitted effect of over 60% in size. Conditions: FEN1 flap cleavage, TAMRA/BHQ2 fluorogenic DNA substrate. A digest of the protocol:
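FEN1 at 10 nM was preincubated with compound for 15 min at room temperature, then 50 nM (final) double-flap DNA substrate was added. TAMRA fluorescence released from the BHQ-2-quenched flap was read at 0 and 15 min (ex 525/em 598 nm).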

Test [9] is described as follows: qHTS Assay for Identifying Gametocytocidal Compounds (AID 743244).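 Further: on the % scale 0 is the no-effect control and ±100 the full control effect; actives lower the fluorescent signal which means gametocytes are killed.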 Conditions: P. falciparum 3D7 stage III-V gametocytes, alamarBlue, 72 h; stronger effect = lower value. A digest of the protocol: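 In this qHTS viability screen, late-stage 3D7 gametocytes are incubated with compound for 72 h, then with alamarBlue for 24 h; reduced resorufin fluorescence marks killing.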

A short description of test [10]: qHTS profiling for inhibitors of Plasmodium falciparum (3D7) proliferation (AID 743322).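 Further: infected erythrocytes exposed to compound for 72 h before lysis; 100% = DMSO vehicle wells and 0% = 0.29 µM artemisinin.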 Conditions: P. falciparum 3D7 proliferation; at 28.7 µM (top of the series). A digest of the protocol: (§1)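 Erythrocytes infected with P. falciparum (0.3% parasitemia, 2.5% hematocrit) incubated with compounds 72 h at 37 C, 5% CO2. Lysis with saponin/Triton buffer containing SYBR Green I, overnight at room temperature in the dark; DNA fluorescence (485/535 nm) normalised to 0.29 uM artemisinin and DMSO.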

Test [11] in a line: qHTS profiling for inhibitors of Plasmodium falciparum (DD2) proliferation (AID 743323; call rule not given here). Conditions: lower = more inhibition; at 28.7 µM (top of the series). A digest of the protocol: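 SYBR Green fluorescence (ex 485, em 535 nm) of lysed cultures gives parasite DNA content; wells normalized to artemisinin (0.29 uM) and DMSO controls. Infected red cells: 0.3% parasitemia, 2.5% hematocrit, 72 h, 37 C.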

Test [12] is described as follows: qHTS profiling for inhibitors of Plasmodium falciparum (HB3) proliferation (AID 743324).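 Further: 100% = DMSO vehicle wells and 0% = artemisinin-treated control wells.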 Conditions: Plasmodium falciparum HB3 blood-stage proliferation; at 28.7 µM (top of the series). The essentials: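 P. falciparum HB3 grown in erythrocytes (0.3% parasitemia, 2.5% hematocrit final) with compound for 72 h at 37 C, 5% CO2. Parasite DNA detected by SYBR Green after saponin/triton lysis overnight; normalized to 0.29 uM artemisinin and DMSO.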

The nature of test [13]: qHTS profiling of the MIPE4 collection as inhibitors of Plasmodium falciparum (3D7) proliferation (AID 743344; call rule not given here;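 further: scaled between DMSO vehicle wells and 0.29 µM artemisinin as full inhibition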). Conditions: P. falciparum 3D7 in erythrocytes, SYBR Green DNA fluorescence, 72 h; at 28.5 µM (top of the series). The essentials:
as §1

Test [14] can be described thus: qHTS profiling of the MIPE4 collection as inhibitors of Plasmodium falciparum (DD2) proliferation (AID 743345; call rule not given here). Conditions: P. falciparum Dd2 in erythrocytes, SYBR Green DNA, 72 h; at 28.5 µM (top of the series). The essentials: as §1
The nature of test [15]: qHTS profiling of the MIPE4 collection as inhibitors of Plasmodium falciparum (DD2) proliferation (Rep 2) (AID 743346; call rule not given here). Conditions: P. falciparum Dd2 in erythrocytes, SYBR Green DNA, 72 h; at 28.5 µM (top of the series). The essentials: as §1
Test [16] can be described thus: qHTS profiling of the MIPE4 collection as inhibitors of Plasmodium falciparum (HB3) proliferation (AID 743347; call rule not given here;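 further: plate controls were DMSO vehicle wells for no effect and artemisinin wells for full effect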). Conditions: P. falciparum HB3 in erythrocytes, SYBR Green DNA, 72 h; at 28.5 µM (top of the series). A digest of the protocol: as §1

The structures appear in SMILES notation. Results filed as inconclusive are left out. The list shows a part of the results. Active and inactive are the calls of the source. Unless noted, the call rests on the fitted dose curve; in most records, active means well fitted curve in the direction sought with a large enough effect; inconclusive means small, poorly fitted or top-dose-only effect, or another doubt; inactive means no such curve, though single readings can be large; an effect the other way counts as inactive or inconclusive.

Chain of Bifunctional 3'-5' exonuclease/ATP-dependent helicase WRN (Homo sapiens) (Q14191 whole entry, looked up): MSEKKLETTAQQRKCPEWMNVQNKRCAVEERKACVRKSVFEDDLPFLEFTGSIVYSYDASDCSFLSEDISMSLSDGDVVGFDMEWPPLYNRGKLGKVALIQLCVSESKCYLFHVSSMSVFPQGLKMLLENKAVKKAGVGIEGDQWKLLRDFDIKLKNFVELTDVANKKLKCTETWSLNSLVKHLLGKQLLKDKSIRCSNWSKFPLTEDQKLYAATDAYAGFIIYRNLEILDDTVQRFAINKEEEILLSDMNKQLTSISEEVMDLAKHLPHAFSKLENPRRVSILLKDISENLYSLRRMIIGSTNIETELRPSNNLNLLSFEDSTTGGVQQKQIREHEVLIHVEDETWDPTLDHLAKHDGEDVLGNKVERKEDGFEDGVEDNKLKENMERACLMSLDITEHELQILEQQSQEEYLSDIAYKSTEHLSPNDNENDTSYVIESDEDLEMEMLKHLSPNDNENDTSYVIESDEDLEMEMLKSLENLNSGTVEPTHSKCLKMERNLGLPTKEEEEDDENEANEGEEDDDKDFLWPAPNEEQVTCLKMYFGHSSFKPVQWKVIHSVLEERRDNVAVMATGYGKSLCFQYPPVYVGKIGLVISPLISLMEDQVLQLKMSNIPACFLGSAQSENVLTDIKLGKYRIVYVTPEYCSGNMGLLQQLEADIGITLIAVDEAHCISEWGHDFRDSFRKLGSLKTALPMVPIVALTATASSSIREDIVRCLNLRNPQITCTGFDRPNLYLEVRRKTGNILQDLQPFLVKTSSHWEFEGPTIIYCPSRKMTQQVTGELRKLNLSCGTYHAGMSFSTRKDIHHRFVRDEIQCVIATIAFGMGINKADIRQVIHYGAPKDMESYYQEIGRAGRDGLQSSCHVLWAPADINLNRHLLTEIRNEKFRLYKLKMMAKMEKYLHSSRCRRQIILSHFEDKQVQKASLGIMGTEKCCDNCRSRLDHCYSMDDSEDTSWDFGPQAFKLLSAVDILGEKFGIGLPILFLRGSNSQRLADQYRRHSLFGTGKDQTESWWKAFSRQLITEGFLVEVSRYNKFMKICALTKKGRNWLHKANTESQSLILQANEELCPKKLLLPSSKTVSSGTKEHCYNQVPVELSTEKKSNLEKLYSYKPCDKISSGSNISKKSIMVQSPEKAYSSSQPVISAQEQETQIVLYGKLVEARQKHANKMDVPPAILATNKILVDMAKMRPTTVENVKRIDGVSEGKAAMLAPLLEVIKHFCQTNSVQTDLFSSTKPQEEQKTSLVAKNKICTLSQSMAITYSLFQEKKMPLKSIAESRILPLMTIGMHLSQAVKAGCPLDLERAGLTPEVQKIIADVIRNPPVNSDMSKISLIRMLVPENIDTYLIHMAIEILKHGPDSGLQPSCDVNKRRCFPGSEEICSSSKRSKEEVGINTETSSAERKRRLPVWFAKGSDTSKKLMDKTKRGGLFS
Chain of RecQ-like DNA helicase BLM (Homo sapiens) (P54132 whole entry, looked up): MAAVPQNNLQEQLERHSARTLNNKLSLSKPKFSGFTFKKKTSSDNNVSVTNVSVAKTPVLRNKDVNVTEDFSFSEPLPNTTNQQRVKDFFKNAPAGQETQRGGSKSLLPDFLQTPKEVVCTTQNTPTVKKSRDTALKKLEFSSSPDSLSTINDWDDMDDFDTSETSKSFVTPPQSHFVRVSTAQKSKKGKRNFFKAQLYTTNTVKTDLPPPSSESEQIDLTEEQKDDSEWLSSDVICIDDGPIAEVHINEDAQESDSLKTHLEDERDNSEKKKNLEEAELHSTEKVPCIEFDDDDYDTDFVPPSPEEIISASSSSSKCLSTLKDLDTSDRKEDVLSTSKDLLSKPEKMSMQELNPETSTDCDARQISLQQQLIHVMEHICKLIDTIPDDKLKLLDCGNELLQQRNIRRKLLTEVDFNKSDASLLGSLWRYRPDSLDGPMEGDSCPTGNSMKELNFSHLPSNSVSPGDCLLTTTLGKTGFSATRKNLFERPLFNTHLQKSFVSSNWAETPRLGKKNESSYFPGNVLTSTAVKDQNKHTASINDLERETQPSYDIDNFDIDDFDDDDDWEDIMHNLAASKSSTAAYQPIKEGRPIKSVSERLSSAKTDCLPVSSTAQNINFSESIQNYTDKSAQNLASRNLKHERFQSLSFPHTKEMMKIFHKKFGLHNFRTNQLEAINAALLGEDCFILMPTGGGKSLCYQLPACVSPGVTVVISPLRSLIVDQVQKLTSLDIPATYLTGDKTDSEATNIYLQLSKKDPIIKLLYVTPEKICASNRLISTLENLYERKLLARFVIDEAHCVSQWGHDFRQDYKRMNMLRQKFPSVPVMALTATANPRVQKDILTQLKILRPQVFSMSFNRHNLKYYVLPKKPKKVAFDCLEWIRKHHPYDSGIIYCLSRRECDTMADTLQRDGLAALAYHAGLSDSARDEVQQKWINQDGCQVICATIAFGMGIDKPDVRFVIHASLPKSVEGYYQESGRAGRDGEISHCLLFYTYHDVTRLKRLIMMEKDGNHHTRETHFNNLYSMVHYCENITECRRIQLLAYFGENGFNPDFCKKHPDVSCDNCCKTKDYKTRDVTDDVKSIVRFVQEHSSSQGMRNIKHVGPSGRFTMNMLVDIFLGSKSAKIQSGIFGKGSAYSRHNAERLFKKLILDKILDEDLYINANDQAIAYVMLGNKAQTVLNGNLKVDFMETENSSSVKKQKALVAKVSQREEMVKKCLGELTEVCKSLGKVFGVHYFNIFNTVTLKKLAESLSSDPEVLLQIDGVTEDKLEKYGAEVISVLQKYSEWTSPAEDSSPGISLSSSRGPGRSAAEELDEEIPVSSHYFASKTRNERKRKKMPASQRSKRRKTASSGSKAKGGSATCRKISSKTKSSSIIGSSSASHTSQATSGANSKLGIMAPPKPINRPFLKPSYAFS
Chain of DNA polymerase eta (Homo sapiens) (Q9Y253 whole entry, looked up): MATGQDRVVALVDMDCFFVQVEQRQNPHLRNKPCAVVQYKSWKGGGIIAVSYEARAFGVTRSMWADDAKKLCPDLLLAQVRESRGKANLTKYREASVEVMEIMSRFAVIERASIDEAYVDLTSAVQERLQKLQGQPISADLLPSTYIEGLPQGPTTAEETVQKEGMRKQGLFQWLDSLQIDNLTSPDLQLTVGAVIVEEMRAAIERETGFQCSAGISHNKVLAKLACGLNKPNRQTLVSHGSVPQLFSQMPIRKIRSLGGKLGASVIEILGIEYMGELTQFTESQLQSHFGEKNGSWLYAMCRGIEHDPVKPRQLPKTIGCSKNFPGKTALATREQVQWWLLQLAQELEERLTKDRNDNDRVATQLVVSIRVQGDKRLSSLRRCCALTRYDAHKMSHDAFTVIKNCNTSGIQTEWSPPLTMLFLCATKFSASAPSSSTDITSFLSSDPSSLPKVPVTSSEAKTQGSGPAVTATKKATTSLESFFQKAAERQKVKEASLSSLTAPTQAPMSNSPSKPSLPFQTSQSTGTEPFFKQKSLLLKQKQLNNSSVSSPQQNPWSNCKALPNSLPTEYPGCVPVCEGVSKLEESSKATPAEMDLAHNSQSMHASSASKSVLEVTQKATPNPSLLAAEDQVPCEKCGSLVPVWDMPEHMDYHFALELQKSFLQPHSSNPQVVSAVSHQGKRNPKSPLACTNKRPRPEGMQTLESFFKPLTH
Chain of DNA polymerase iota (Homo sapiens) (Q9UNA4 whole entry, looked up): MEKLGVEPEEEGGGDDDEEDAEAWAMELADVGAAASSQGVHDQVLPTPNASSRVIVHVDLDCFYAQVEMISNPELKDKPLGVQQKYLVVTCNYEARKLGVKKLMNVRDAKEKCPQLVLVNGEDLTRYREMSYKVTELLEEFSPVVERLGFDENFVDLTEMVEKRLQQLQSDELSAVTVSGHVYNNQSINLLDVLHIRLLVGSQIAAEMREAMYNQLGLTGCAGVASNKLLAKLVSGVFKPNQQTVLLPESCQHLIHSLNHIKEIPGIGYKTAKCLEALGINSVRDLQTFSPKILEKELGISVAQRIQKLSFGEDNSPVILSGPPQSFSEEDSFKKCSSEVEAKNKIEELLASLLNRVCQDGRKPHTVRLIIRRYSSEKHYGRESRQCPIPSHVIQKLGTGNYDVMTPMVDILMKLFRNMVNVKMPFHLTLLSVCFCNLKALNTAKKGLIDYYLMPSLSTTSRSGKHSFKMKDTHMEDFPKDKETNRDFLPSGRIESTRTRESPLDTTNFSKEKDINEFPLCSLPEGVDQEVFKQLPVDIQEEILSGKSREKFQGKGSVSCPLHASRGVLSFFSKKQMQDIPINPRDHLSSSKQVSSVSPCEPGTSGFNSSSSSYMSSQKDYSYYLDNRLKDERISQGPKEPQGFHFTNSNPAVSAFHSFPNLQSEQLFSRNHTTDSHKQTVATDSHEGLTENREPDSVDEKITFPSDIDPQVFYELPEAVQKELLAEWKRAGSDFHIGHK
Chain of Flap endonuclease 1 (Homo sapiens) (P39748 whole entry, looked up): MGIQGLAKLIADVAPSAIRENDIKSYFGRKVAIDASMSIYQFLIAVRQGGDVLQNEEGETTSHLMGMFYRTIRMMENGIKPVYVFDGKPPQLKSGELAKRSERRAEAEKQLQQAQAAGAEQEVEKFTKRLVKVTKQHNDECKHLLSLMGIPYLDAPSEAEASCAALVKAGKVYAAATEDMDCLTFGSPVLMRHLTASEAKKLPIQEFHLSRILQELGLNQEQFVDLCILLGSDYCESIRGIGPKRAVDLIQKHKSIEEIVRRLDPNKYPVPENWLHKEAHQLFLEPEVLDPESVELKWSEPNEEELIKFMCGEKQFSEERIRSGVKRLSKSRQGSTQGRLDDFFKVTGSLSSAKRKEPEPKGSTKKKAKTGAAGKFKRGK

Take `CN(C)c1nc(Nc2ccc(Cl)c(Cl)c2)nc(N(C)C)n1`: the Potency result in test [1], in [2] and in test [3] was “inactive” each time.
Take `CCN(CC)CCOc1ccc2c(c1)C(=NNC(=O)c1ccccn1)c1cc(OCCN(CC)CC)ccc1-2`: the Potency was 13.6 µM (active) in test [1] and 2.15 µM (active) in [2]. Moreover, in [3], the Potency result is “inactive”.
Turning to `N#C/C(=C\C1=C(N2CCOCC2)C(=C\c2ccccc2)/CC1)C(=O)Nc1ccccc1F`, the Potency is 38.3 µM (active) in test [1], 30.1 µM (active) in [4] and 21.5 µM (active) in test [3]. For the same molecule, the Potency entry in test [2] was “inactive”.
Take `c1cnn2ncc(-c3ccnc(Nc4ccc5c(c4)OCCO5)n3)c2c1`: in [5], the molecule was classed as inactive.
As for `Cc1cc(/C=C2\SC(=O)N(C)C2=O)c(C)n1-c1cccc(C(=O)O)c1`, the Potency was 47.4 µM (active) in test [6], 9.47 µM (active) in test [7] and 30.1 µM (active) in test [4].
As to `Cc1nnc(-c2ccc(C)c(-c3ccc(C(=O)Nc4cccc(C#N)c4)cc3)c2)o1`, the result in test [5] was inactive.
Take `O=C1NC(=O)C(c2cccc(Cl)c2)=C1Nc1ccc(O)c(Cl)c1`: in test [5], the molecule was classed as inactive.
For `Cc1ccc(C(=O)O)cc1-c1ccc(/C=C2\SC(=O)N(CC(=O)Nc3ccc4c(c3)OCO4)C2=O)o1`, the Potency in [6] is 7.52 µM (active); in test [8] it was 19 µM (active); in test [4], 19 µM (active).
As to `O=C(NCC1CC1)c1ccc(-c2cccc(C(=O)NC3CC3)c2)cc1`, the outcome in [5] was inactive.
Regarding `O=C(COC(=O)CCC(=O)c1cccs1)NCc1ccco1`, the Potency was 23.8 µM (active) in test [6] and 75.7 µM (active) in [4].
Regarding `OCCCNc1nccc(-c2c(-c3ccc(F)cc3)nn3cc(C(F)(F)F)ccc23)n1`, the molecule was called inactive in [5].
The same measure, in the same setting: the result for `Cc1ccc(-c2cc3c(NC(=O)C4CC4)ncnc3o2)cc1` reads “inactive”.
Turning to `CCCCCCCCCCCCCCCC(=O)O[C@@H]1[C@@H](O)[C@@H](O)[C@@H]([C@H](NC(=O)[C@@H]2C[C@@H](CCC)CN2C)[C@H](C)Cl)O[C@@H]1SC`, the max response in test [9] was -16.5% (inactive).
Regarding `N[C@H]1CN(c2c(F)cc3c(=O)c(C(=O)O)cn(C4C[C@H]4F)c3c2Cl)CC12CC2` (stereo partly drawn), the max response in test [9] was -6.9% (inactive).
For the molecule `O=C(OCc1ccccc1)N1CCN(C(=O)[C@H](Cc2ccc(O[S+](=O)([O-])c3cccc4cnccc34)cc2)N[S+](=O)([O-])c2cccc3cnccc23)CC1`, in test [10], the remaining parasite growth % (stronger effect = lower value) was -0.959%. The molecule further came in with an activity, percent of control in test [11] of 0.261%. For the same molecule, the remaining proliferation (% of control), lower = more inhibition in [12] was -0.068%.
The matching figures for `O=C([C@H](Cc1ccc(O[S+](=O)([O-])c2cccc3cccnc23)cc1)N[S+](=O)([O-])c1cccc2cnccc12)N1CCN(c2ccccc2)CC1`: -0.402%, 1.4% and 0.212%.
Turning to `CC[C@]1(O)CC2CN(CCc3c([nH]c4ccccc34)[C@@](C(=O)OC)(c3cc4c(cc3OC)N(C)[C@H]3[C@@](O)(C(N)=O)[C@H](O)[C@]5(CC)C=CCN6CC[C@]43[C@@H]65)C2)C1` (stereo partly drawn), in test [9], the max response was -7.92% (inactive).
The same measure, in the same setting: for `C=C1C(=C/C=C2\CCC[C@]3(C)[C@@H]([C@H](C)CCCC(C)C)CC[C@@H]23)C[C@@H](O)C[C@@H]1O` the value was -2.16% (inactive).
Turning to `CN(C)CCC=C1c2ccccc2COc2ccccc21`, in test [13], the parasite growth, % of DMSO control was found to be 86.6%. Besides, the parasite growth remaining, % of DMSO control (lower = more inhibition) in test [14] was 53.4%. The parasite growth, % of control (lower = inhibition) in test [15] turned out to be 55.1%. The molecule also gave a growth, % of control in test [16] of 96.7%.

Source of the values: PubChem BioAssay (NCATS).
